Assay [1] addresses Rap guanine nucleotide exchange factor 3 (Homo sapiens) (UniProt O95398). Description: Confirmatory qHTS for antagonist of cAMP-regulated guanine nucleotide exchange factor 3 (EPAC1) (AID 1645880). Further: nearly all actives have a fitted effect of over 55% in size. Further: potency means the concentration at half of the fitted maximal effect.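 On activity, negative = inhibition: plate controls were DMSO only for no effect and full effect of the ATA control for full effect.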 The following applies: EPAC1 Rap1B-BODIPY-GDP exchange, fluorescence; activity, negative = inhibition: at 115 µM (top of the series). The method, boiled down:
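Nucleotide exchange uses 100 nM EPAC1, 250 nM RAP1B-BODIPY-GDP and 50 uM GDP, with compounds in a concentration-titration series. After 5 min at room temperature, fluorescence (480 nm ex/540 nm em) is read every 5 min for 30 min. Data are normalized to control ATA and DMSO.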

The target is the same in assay [2]. The experiment in a line: Confirmatory qHTS for agonist of cAMP-regulated guanine nucleotide exchange factor 3 (EPAC1) (AID 1645881).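 Further: EPAC1 catalysed release of BODIPY-GDP from Rap1B seen as fluorescence loss; 100% = effect of cAMP agonist control; nearly all actives have a fitted effect of over 75% in size.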
Assay [3] deals with Rap guanine nucleotide exchange factor 4 (Homo sapiens) (UniProt Q8WZA2). Description: Confirmatory qHTS for agonist of cAMP-regulated guanine nucleotide exchange factor 4 (EPAC2) (AID 1645884).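 Further: nucleotide exchange releases bodipy-GDP from Rap1 and this lowers its fluorescence; on the % scale 0 is the no-effect control and ±100 the full control effect; nearly all actives have a fitted effect of over 65% in size.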
Rap guanine nucleotide exchange factor 4 (Homo sapiens), sequence (Q8WZA2 whole entry, looked up): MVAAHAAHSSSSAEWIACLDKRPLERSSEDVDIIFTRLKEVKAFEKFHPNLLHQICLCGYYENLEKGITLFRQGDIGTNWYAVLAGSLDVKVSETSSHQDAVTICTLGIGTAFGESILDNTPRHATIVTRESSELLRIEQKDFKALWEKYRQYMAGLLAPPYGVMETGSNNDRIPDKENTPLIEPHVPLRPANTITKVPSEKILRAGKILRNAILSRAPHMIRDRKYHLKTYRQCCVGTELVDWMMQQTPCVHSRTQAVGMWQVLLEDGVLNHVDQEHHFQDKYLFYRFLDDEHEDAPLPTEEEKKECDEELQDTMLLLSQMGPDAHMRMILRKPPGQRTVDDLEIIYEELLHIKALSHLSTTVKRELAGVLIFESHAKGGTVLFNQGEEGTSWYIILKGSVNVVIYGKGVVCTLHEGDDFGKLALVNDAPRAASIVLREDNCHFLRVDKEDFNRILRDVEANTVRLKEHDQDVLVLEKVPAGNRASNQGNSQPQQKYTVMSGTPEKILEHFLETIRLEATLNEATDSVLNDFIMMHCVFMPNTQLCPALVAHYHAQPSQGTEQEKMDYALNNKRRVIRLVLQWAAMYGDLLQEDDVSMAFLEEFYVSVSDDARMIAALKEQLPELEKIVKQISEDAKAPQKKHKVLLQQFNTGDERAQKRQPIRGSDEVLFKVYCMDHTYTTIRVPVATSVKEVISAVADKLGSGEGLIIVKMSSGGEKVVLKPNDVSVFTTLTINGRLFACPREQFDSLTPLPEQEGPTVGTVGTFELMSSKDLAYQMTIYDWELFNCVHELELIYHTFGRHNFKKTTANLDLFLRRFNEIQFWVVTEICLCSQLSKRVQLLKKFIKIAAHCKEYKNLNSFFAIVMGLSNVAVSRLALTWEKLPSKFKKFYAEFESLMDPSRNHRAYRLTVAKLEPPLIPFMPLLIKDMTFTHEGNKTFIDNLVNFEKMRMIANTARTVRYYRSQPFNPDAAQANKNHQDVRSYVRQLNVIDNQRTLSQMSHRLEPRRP
Assay [4] shares this target. Description: Confirmatory qHTS for antagonist of cAMP-regulated guanine nucleotide exchange factor 4 (EPAC2) (AID 1645885). Further: nearly all actives have a fitted effect of over 25% in size. Further: potency means the concentration at half of the fitted maximal effect. On activity change, negative = inhibition: on the % scale 0 is the no-effect control and ±100 the full control effect.
Assay [5] addresses Rap guanine nucleotide exchange factor 3 (Homo sapiens) (UniProt O95398). Description: Counterscreen qHTS for antagonist of cAMP-regulated guanine nucleotide exchange factor 3 (EPAC1) (AID 1645888).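 Further: fluorescence loss as bound BODIPY-GDP is released from Rap1B; % of control where 0% means no effect.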 The method, boiled down: (§1)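 Measured: fluorescence of BODIPY-GDP bound to Rap1B, which falls as exchange proceeds. Conditions include 50 uM competing GDP, 5 and 30 min reads, and a later cAMP challenge for antagonist detection.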

For assay [6] the target is unchanged. The experiment in a line: Counterscreen qHTS for agonist of cAMP-regulated guanine nucleotide exchange factor 3 (EPAC1) (AID 1645889). Further: % of control where 0% means no effect; nearly all actives have a fitted effect of over 40% in size. The procedure, abridged: as §1

Molecules are shown by their SMILES. Inconclusive results are not listed. Values without a mark were called inactive. The source made the active and inactive calls. The call rests on the fitted dose curve; in most records, active means well fitted curve in the direction sought with a large enough effect; inconclusive means small, poorly fitted or top-dose-only effect, or another doubt; inactive means no such curve, though single readings can be large; an effect the other way counts as inactive or inconclusive.

The record followed here is PubChem BioAssay (NCATS).

Rap guanine nucleotide exchange factor 3 (Homo sapiens), sequence (O95398 whole entry, looked up): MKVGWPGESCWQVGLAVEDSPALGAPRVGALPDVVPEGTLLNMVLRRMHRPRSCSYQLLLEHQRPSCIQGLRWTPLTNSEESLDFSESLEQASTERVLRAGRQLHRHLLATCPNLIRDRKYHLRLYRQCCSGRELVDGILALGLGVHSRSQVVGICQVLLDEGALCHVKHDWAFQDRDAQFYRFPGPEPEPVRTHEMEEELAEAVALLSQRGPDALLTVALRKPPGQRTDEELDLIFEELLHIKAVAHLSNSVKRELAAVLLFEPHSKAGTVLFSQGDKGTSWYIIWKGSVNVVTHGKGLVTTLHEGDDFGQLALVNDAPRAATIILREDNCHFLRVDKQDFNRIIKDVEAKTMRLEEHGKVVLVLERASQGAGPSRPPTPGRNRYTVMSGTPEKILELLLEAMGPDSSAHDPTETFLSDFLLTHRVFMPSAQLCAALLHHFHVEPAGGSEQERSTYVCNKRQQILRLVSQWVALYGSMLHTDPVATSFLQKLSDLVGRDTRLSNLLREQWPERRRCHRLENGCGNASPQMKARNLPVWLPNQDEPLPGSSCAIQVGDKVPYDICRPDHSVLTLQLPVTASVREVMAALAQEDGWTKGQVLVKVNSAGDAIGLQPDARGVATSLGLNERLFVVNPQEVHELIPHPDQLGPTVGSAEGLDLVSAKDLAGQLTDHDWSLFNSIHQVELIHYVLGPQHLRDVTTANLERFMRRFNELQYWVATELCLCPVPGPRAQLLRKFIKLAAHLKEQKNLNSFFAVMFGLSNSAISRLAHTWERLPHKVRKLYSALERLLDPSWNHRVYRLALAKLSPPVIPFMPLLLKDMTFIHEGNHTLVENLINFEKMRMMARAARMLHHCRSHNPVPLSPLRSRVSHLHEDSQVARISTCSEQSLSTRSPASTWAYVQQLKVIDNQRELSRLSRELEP

`CCCCc1nc(SCCOC)c2c(=O)n(C)c(=O)n(C)c2n1`: the Potency entry in assay [1], in assay [2] and in assay [4] was “inactive” throughout. The activation in assay [3] was 4.93% [at 17.1 µM, percent relative to cAMP agonist control]; in assay [6], -0.239% [at 30.8 µM]. The activity change, negative = inhibition in assay [5] was -15.9% [at 30.8 µM].

Consider `O=C(CN(Cc1ccco1)C(=O)c1ccc(Cl)cc1)Nc1c(Cl)cc(Cl)cc1Cl`, for which the Potency result in assay [1], in assay [2], in assay [3], in assay [4], in assay [5] and in assay [6] was “inactive” throughout.

Regarding `COc1cnc(-c2ccccc2)c(-c2ccccc2)n1`, the Potency result in assay [1], in assay [2] and in assay [4] was “inactive” each time. The activation is 7.78% [at 17.1 µM, percent relative to cAMP agonist control] in assay [3] and -4.28% [at 30.8 µM] in assay [6]. In addition, in assay [5], the activity change, negative = inhibition is -6.36% [at 30.8 µM].

For `CC1Cc2nc(SCC(=O)N3CCCc4ccccc43)n(C)c(=O)c2S1` (stereo not given), the Potency result in assay [1], in assay [2] and in assay [4] was “inactive” each time. The activation in assay [3] is -4.86% [at 17.1 µM, percent relative to cAMP agonist control]; in assay [6], 4.66% [at 30.8 µM]. For the same compound, the activity change, negative = inhibition in assay [5] was -11.9% [at 30.8 µM].

`N#C/C(=C(/O)C(Cl)(Cl)Cl)c1nc2ccccc2[nH]1`: the Potency entry in assay [1], in assay [2], in assay [3], in assay [4], in assay [5] and in assay [6] was “inactive” throughout.

On to `Fc1ccc(-c2ccc3nccn3c2)cc1Cl`, for which the Potency entry in assay [1], in assay [2] and in assay [4] was “inactive” throughout. In addition, the activation is 2.32% [at 17.1 µM, percent relative to cAMP agonist control] in assay [3] and 10.1% [at 30.8 µM] in assay [6]. Besides, the activity change, negative = inhibition in assay [5] was -1.11% [at 30.8 µM].

As to `Cc1ccc(S(=O)(=O)NCCC(=O)N2CCC(Cc3ccccc3)CC2)cc1`, the Potency result in assay [1], in assay [2] and in assay [4] was “inactive” throughout. Also, the activation in assay [3] is 3.1% [at 17.1 µM, percent relative to cAMP agonist control]; in assay [6], 8.49% [at 30.8 µM]. Also, the activity change, negative = inhibition in assay [5] was -15.5% [at 30.8 µM].

Regarding `CCOC(=O)c1c(NC(=O)c2ccccc2OCC)sc2c1CCC(CC)C2` (stereo not given), the Potency entry in assay [1], in assay [2], in assay [3], in assay [4], in assay [5] and in assay [6] was “inactive” each time.

In the case of `Cc1ccc2c(c1)NC(=O)C(CC(=O)N(C)Cc1ccccc1)O2` (stereo not given), the Potency result in assay [1], in assay [2] and in assay [4] was “inactive” in each case. Moreover, the activation is 3.24% [at 17.1 µM, percent relative to cAMP agonist control] in assay [3] and 9.9% [at 30.8 µM] in assay [6]. Besides, the activity change, negative = inhibition in assay [5] is -5.86% [at 30.8 µM].

Turning to `Cc1nc2c(C(=O)NCCc3ccc(Cl)cc3)c[nH]n2c(=O)c1Cc1ccccc1F`, in assay [1], the Potency is 84.9 µM (active). In addition, the Potency entry in assay [2], in assay [3], in assay [4], in assay [5] and in assay [6] was “inactive” each time.

`O=c1c(-c2ccc(F)cc2)[n+]([O-])c2ccccc2n1OCc1ccccn1`: the Potency result in assay [1], in assay [2] and in assay [4] was “inactive” each time. Further, the activation in assay [3] was -8.77% [at 17.1 µM, percent relative to cAMP agonist control]; in assay [6], 6.02% [at 30.8 µM]. Further, in assay [5], the activity change, negative = inhibition is 1.53% [at 30.8 µM].

Regarding `O=C(COC(=O)Cc1c(Cl)cccc1Cl)NCC1CCCO1` (stereo not given), the Potency entry in assay [1], in assay [2], in assay [3], in assay [5] and in assay [6] was “inactive” each time. Further, the Potency in assay [4] was 75.7 µM (active).

Consider `C/C(=N\NC(=O)c1cc(O)ccc1O)c1cccc(NC(=O)c2ccc(Cl)cc2)c1`, for which the Potency in assay [1] was 75.7 µM (active). Moreover, the Potency entry in assay [2], in assay [3], in assay [4], in assay [5] and in assay [6] was “inactive” in each case.

On to `CCOc1cc(/C=C2\SC(=S)N(NS(=O)(=O)c3ccc(C)cc3)C2=O)ccc1O`, for which the Potency in assay [1] is 19 µM (active). The Potency result in assay [2], in assay [3], in assay [4], in assay [5] and in assay [6] was “inactive” throughout.

Take `COc1cc(NC(=O)C2CCCCC2)c(OC)cc1NC(=O)CN1CCCCC1`: the Potency entry in assay [1], in assay [2] and in assay [4] was “inactive” throughout. Also, the activation in assay [3] was 4.14% [at 17.1 µM, percent relative to cAMP agonist control]; in assay [6] it was 11.1% [at 30.8 µM]. Further, in assay [5], the activity change, negative = inhibition is -6.17% [at 30.8 µM].

On to `O=C(O)CN1C(=O)/C(=C\c2cc(Br)ccc2OCc2ccc(Cl)cc2)SC1=S`, for which the Potency in assay [1] is 30.1 µM (active); in assay [4], 47.8 µM (active). The Potency entry in assay [2], in assay [3], in assay [5] and in assay [6] was “inactive” each time.

For `Cc1cc(C)c2cccc(N)c2n1`, the Potency result in assay [1], in assay [2] and in assay [4] was “inactive” throughout. Moreover, the activation was 3.77% [at 17.1 µM, percent relative to cAMP agonist control] in assay [3] and 7.96% [at 30.8 µM] in assay [6]. The activity change, negative = inhibition in assay [5] is 8.48% [at 30.8 µM].

On to `COc1ccc(/C=N/Nc2ncnc3sc(C)c(C)c23)cc1`, for which the Potency result in assay [1], in assay [2], in assay [3], in assay [4], in assay [5] and in assay [6] was “inactive” throughout.

For `CN(C(=O)CSc1nc2[nH]ncc2c(=O)[nH]1)c1ccccc1`, the Potency result in assay [1], in assay [2] and in assay [4] was “inactive” throughout. Besides, the activation was 1.67% [at 17.1 µM, percent relative to cAMP agonist control] in assay [3] and -11.1% [at 30.8 µM] in assay [6]. For the same compound, in assay [5], the activity change, negative = inhibition was -21.3% [at 30.8 µM].

In the case of `COc1cccc(C(=O)NC(=S)N2c3ccccc3CC2C)c1OC` (stereo not given), the Potency entry in assay [1], in assay [2] and in assay [4] was “inactive” throughout. In addition, the activation in assay [3] was 5.75% [at 17.1 µM, percent relative to cAMP agonist control]; in assay [6], 14.2% [at 30.8 µM]. In addition, the activity change, negative = inhibition in assay [5] is -1.25% [at 30.8 µM].
